High-throughput results from PubChem BioAssay.
Most compounds without a hit are left out; they make up all but 6.9% or so of the library.
JMJD2A Tudor inh = qHTS Assay for Inhibitors of JMJD2A-Tudor Domain. Lysine-specific demethylase 4A (Homo sapiens), O75164. AlphaScreen JMJD2A-Tudor / H3K4me3 peptide binding. Potency, µM (titrated, usually from 114 µM), usual class: inhibitors. hit rate 4.4% among 390,000; also: nearly all actives have a fitted effect of over 50% in size
VDR inh = Inhibitors of the vitamin D receptor (VDR): qHTS | Vitamin D3 receptor (Homo sapiens), P11473 | VDR-SRC2-3 peptide fluorescence polarization, 2 h | Potency, µM, usual class: inhibitors | hit rate 0.93% among 400,000 | AID 504847, 2011
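The screen uses fluorescence polarization to detect compounds that interfere with recruitment of the SRC2-3 coactivator peptide to VDR; plates are read after 2 h at room temperature.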
BAZ2B inh = qHTS Assay for Inhibitors of BAZ2B | Bromodomain adjacent to zinc finger domain protein 2B (Homo sapiens), Q9UIF8 | AlphaScreen BAZ2B-H3K14Ac peptide displacement | Potency, µM (series often up to 114 µM), most hits filed as inhibitors | hit rate 4.4% among 360,000 | AID 504333, 2011; also: nearly all actives have a fitted effect of over 60% in size
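Protein-peptide AlphaScreen: BAZ2B 50 nM, b-H3K14Ac 50 nM, 1x PBS pH 7.4 + 0.01% Tween-20. Preincubation 30 min RT; cpd 30 min RT (top 110 uM); beads 20 min RT, light-protected.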
HP1b chromo inh = HTS for Inhibitors of HP1-beta Chromodomain Interactions with Methylated Histone Tails; Chromobox protein homolog 1 (Homo sapiens), P83916; AlphaScreen HP1-beta / biotin-H3K9me3 peptide binding; Potency, µM (titrated, usually from 114 µM), usual class: inhibitors; hit rate 0.56% among 390,000; AID 540317, 2011; also: nearly all actives have a fitted effect of over 70% in size
Target sequence (P83916 whole entry, looked up): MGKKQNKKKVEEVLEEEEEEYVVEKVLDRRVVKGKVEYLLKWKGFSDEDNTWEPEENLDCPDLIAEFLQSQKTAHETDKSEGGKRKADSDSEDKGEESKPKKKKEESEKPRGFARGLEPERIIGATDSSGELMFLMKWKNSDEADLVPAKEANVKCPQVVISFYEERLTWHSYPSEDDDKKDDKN
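Compound inhibition of the preformed complex between 50 nM HP1-beta and 50 nM biotinylated H3K9me3 peptide was read by AlphaScreen. Buffer was PBS pH 7.4 with 0.01% Tween-20. Incubations ran 30 min at room temperature, with 10 ug/mL donor/acceptor beads.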
PLK1 PBD block = qHTS for Inhibitors of PLK1-PDB (polo-like kinase 1 - polo-box domain): Primary Screen. Serine/threonine-protein kinase PLK1 (Homo sapiens), P53350. Plk1 PBD binding of FITC phosphopeptide, fluorescence polarization. Potency, µM, most hits filed as inhibitors. hit rate 2.8% among 360,000. AID 720504, 2013; also: series mostly up to about 57 µM; nearly all actives have a fitted effect of over 65% in size
L3MBTL1 block = qHTS Assay for the Inhibitors of L3MBTL1; hit rate 0.66% among 230,000; AlphaScreen L3MBTL1–H3K9me1 peptide binding; Potency, µM (doses to about 57.1 µM), most hits filed as inhibitors; AID 485360, 2010; also: nearly all actives have a fitted effect of over 60% in size
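Displacement of a biotinylated histone H3(1-15) peptide monomethylated at Lys9 (75 nM) from L3MBTL1 (50 nM) was measured by AlphaScreen after a 30 min room-temperature compound incubation; cefsulodin titration served as intraplate control.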
Each line names hits and unclear results; the compound was inactive in the other large screens. Calls follow the shape of the dose curve; as a rule, active = well fitted curve in the direction sought with a large enough effect; inconclusive = small, poorly fitted or top-dose-only effect, or another doubt; inactive = no such curve, though single readings can be large; an effect the other way counts as inactive or inconclusive.

Nn1c(SC/C=C/c2ccccc2)nnc1-c1ccccn1	JMJD2A Tudor inh 20µM, BAZ2B inh 11µM, L3MBTL1 block inconclusive
O=c1c2ccccc2sn1-c1cc(S(=O)(=O)N2CCOCC2)ccc1N1CCCCC1	JMJD2A Tudor inh 13µM, VDR inh 28µM, HP1b chromo inh inconclusive (no result: BAZ2B inh, PLK1 PBD block, L3MBTL1 block)
O=c1c2c(nc3cc(-c4cccc(F)c4)[nH]n13)CCC2	PLK1 PBD block 24µM
Cc1ccc2c(c1)c(C)c(C)n2CC(O)Cn1nc(C)c(Br)c1C (stereo not drawn)	JMJD2A Tudor inh 50µM, BAZ2B inh 45µM
O=[N+]([O-])c1ccc(N/N=C\c2cccn2-c2ccccc2)nc1	JMJD2A Tudor inh 40µM, BAZ2B inh inconclusive, HP1b chromo inh inconclusive, L3MBTL1 block inconclusive
CCOC(=O)/C(=C\c1ccc(C)cc1)NC(=O)c1ccccc1	none
CC1CN(c2ccc([N+](=O)[O-])c(NCCOc3ccc(Cl)cc3)c2)CC(C)N1 (stereo not drawn)	JMJD2A Tudor inh 32µM, BAZ2B inh 11µM, HP1b chromo inh inconclusive
Cc1cccc2sc(NNC(=O)c3cc(-c4cccs4)nc4ccccc34)nc12	JMJD2A Tudor inh inconclusive, BAZ2B inh 3.5µM, L3MBTL1 block inconclusive
O=C(Cn1ncc(Cl)c(Cl)c1=O)Nc1ccc2c(c1)OCO2	none
COCCCN=C(c1ccco1)n1c(=S)nc(-c2ccco2)n(CCCOC)c1=S	JMJD2A Tudor inh 56.2µM, VDR inh inconclusive, BAZ2B inh inconclusive, HP1b chromo inh 22.4µM, PLK1 PBD block 18.9µM, L3MBTL1 block inconclusive
Cc1c(C(=O)OCC(=O)Nc2c(C)n(C)n(-c3ccccc3)c2=O)cccc1[N+](=O)[O-]	PLK1 PBD block 21µM
CCCNC(=O)c1nn2c(C(F)(F)F)cc(-c3ccccc3)nc2c1Br	none
O=C(Nc1ccc(F)c(Cl)c1)c1cccnc1	JMJD2A Tudor inh inconclusive, VDR inh inconclusive, PLK1 PBD block 21µM, L3MBTL1 block inconclusive
COc1ccccc1C(=O)Nc1ccc(S(=O)(=O)Nc2nccs2)cc1	none (no result: L3MBTL1 block)
COc1cccc(NC(=O)Cn2c(=O)n(Cc3ccco3)c(=O)c3cc(OC)c(OC)cc32)c1	none (no result: PLK1 PBD block, L3MBTL1 block)
CCOC(=O)N1CCc2c(sc(NCc3ccc(N(C)C)cc3)c2C(=O)Nc2ccccc2OCC)C1	JMJD2A Tudor inh 13µM, BAZ2B inh 8.9µM, HP1b chromo inh inconclusive (no result: PLK1 PBD block, L3MBTL1 block)
CC(C)N1CCN(S(=O)(=O)c2ccc3ccccc3c2)CC1	JMJD2A Tudor inh 16µM, BAZ2B inh inconclusive, HP1b chromo inh inconclusive
COc1ccccc1C=CC(=O)C=Cc1ccccc1OC	VDR inh inconclusive (no result: BAZ2B inh, L3MBTL1 block)
COc1ccc(CCNC[C@@H](O)c2ccc(O)cc2)cc1OC	none (no result: JMJD2A Tudor inh, BAZ2B inh, HP1b chromo inh, PLK1 PBD block, L3MBTL1 block)
CCN(CC)CCNC(=O)C(=O)Nc1cc2c3c(c1)CCC(=O)N3CCC2	none (no result: L3MBTL1 block)
[O-]/[N+](=C/c1ccc(F)cc1)c1ccccc1	VDR inh inconclusive
Cc1ccc(NC(=O)CSc2n[nH]c(-c3ccccn3)n2)cc1	JMJD2A Tudor inh 4µM, BAZ2B inh 4µM (no result: L3MBTL1 block)
CN(C(=O)CSc1nc2ccc(NC(=O)c3ccc(F)cc3)cc2s1)c1ccccc1	none (no result: PLK1 PBD block, L3MBTL1 block)
CCC(=O)N[C@@H]1CC(C(C)(C)NC(=O)CC)CC=C1C (stereo partly drawn)	JMJD2A Tudor inh 50µM, VDR inh inconclusive, PLK1 PBD block 30µM
